Compound activity from PubChem.
FUS suppressor: FUS proteinopathy suppression in yeast; 390,000 tested, 0.24% active; Potency, µM (highest dose often 76.6 µM), actives largely listed as activators; S. cerevisiae FUS-expressing, growth rescue, OD600, 24 h;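 also: plate controls were DMSO vehicle for no effect and reference control for full effect; nearly all actives have a fitted effect of over 55% in size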
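S. cerevisiae expressing FUS from galactose induction served as the toxicity model. Growth after 24hr at 30C, read as absorbance at 600 nm, indicates suppression of toxicity; compounds dosed at several concentrations.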
aSyn yeast inh: alpha-synuclein toxicity inhibition in yeast | Yeast expressing alpha-synuclein, growth rescue, BacTiter-Glo, 24 h | Potency, µM (series often up to 46.1 µM), for the others: at the top dose growth rescue (activation), hits mostly activators | 370,000 tested, 0.14% active; also: % of control where 0% means no effect; nearly all actives have a fitted effect of over 65% in size
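Readout is rescue of growth in alpha-synuclein-expressing yeast, so inhibitors of toxicity appear as activators. Growth after 24 hr at 30 deg C in galactose medium is quantified by luminescence.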
TDP-43 yeast inh: TDP-43 toxicity inhibition in yeast | Potency, µM (doses to about 46.1 µM), inactives show at the highest dose growth rescue (activation), hits mostly activators | TDP-43 expressing yeast growth rescue, BacTiter-Glo, 24 h | 410,000 tested, 1.8% active; also: % of control where 0% means no effect; nearly all actives have a fitted effect of over 50% in size
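Luminescence from BacTiter-Glo reports growth of TDP-43-expressing yeast after 24 hr at 30 deg C with compound. Cells were raffinose-pregrown to mid-log, then seeded in galactose medium at OD600=0.02.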
Abeta rescue: restores growth of yeast expressing A-beta42 peptide | 410,000 tested, 0.063% active | Potency, µM (doses to about 46.1 µM), most hits filed as activators | yeast expressing A-beta42, growth rescue, OD600, 48 h; response scale: 0% DMSO, 100% iron-clioquinol control; also: nearly all actives have a fitted effect of over 55% in size
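Yeast A-beta toxicity model in growth medium with pinned compounds, 48 h at 30 C; growth read as absorbance at 600 nm. Normalized to FeCl3/clioquinol equimolar mix (positive) and DMSO (negative).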
Active calls of the source: *; i = inactive; ? = inconclusive; / = no result given; [ ] = dose if it differs, or a comment. The list is not random: actives were taken first. Their share in the collection is about 2.1%. Calls follow the shape of the dose curve; as a rule, active = well fitted curve in the direction sought with a large enough effect; inconclusive = small, poorly fitted or top-dose-only effect, or another doubt; inactive = no such curve, though single readings can be large; an effect the other way counts as inactive or inconclusive. Potency is read from the fitted curve at half-maximal effect.

SMILES	FUS suppressor	aSyn yeast inh	TDP-43 yeast inh	Abeta rescue
COc1cccc(C(O)c2nc(-c3ccccc3C)cs2)c1 (stereo not given)	i	13%	?	i
COc1ccc(S(=O)(=O)N2CCC(c3nnnn3-c3ccccc3)CC2)cc1OC	i	/	-1%	i
O=C(NCCc1c[nH]c2ccccc12)OCc1cn(-c2ccccc2Cl)nn1	i	/	/	/
Cc1ccc(O)c(N=NC2=C(O)CC(C)(C)CC2=O)c1	/	7.1µM*	12%	?
CN(N=O)c1ccc(C=C2C=Cc3ccccc32)cc1	/	1%	4%	i
Cc1nc(Oc2ccccc2)c2ccsc2n1	i	6%	13µM*	i
COc1ccc2c(c1)C(C)CC(C)(C)N2C(=O)NC1CCCCC1 (stereo not given)	i	1%	-23%	i
COc1cc(/C=N/NC(=S)NC2CC3C=CC2C3)cc(OC)c1OC (stereo not given)	i	-6%	22%	?
CN=c1scc(C)n1/N=C/c1cc(Br)c(O)c(OC)c1	i	-2%	11µM*	i
O=C1CCc2cc(-c3csc(-c4ccc(O)cc4)n3)ccc2N1	/	4%	/	/
O=C(O)c1cc2ccccc2c2c1C(=O)c1ccccc1-2	i	2.8µM*	-8%	?
CCOC(=O)N1CCN(C(=O)c2ccc3nc(-c4ccccc4)c(-c4ccccc4)nc3c2)CC1	?	4%	18µM*	i
COc1cccc(C(O)c2nc(-c3ccccc3)cs2)c1 (stereo not given)	i	21%	16µM*	i
Cc1sc2ncnc(NCc3cccs3)c2c1C	i	-1%	18µM*	i
CCN(CC)c1nc(NN)nc(Nc2ccc(C)c(Cl)c2)n1	i	-9%	13µM*	?
COc1ccc(Br)c(C(=O)N2CCN(S(=O)(=O)/C=C/c3ccccc3)CC2)c1	i	-1%	13µM*	i
Cc1cc(C)nc(SCC(=O)Nc2ccc(Br)cn2)n1	i	-1%	8%	i
Cc1ccc(Sc2ccc(NC(=O)CCl)cc2)cc1C	i	-35%	?	i
O=[N+]([O-])c1ccc2c(c1)C=C/C2=C\c1ccccc1	/	3%	/	/
Cc1c(C(=O)NCc2cccc(Cl)c2)sc2nc3n(c(=O)c12)CCCC3	i	/	22µM*	i
COC(=O)c1cc(C(C)c2c[nH]c3ccccc23)n2ccccc12 (stereo not given)	i	/	/	/
CCOC(=O)N1CCN(C(=O)C[C@H]2C[C@@]3(C(=O)OC)C(=C[C@H](COCc4ccccc4)O[C@@H]3C)N(Cc3cccc4ccccc34)C2=O)CC1	22µM*	/	/	/
Cc1ccc(C(=O)Nc2ccccc2)cc1S(=O)(=O)Nc1ccc(Br)cc1	i	/	13µM*	i
Cc1ccc(Nc2ccc(N3CCN(C(=O)c4ccc([N+](=O)[O-])cc4)CC3)nn2)cc1	i	/	12%	i
CCCCOc1ccc(CNC(=O)CN2CCSc3ccccc32)cc1	?	?	35µM*	?
SMILES	FUS suppressor	aSyn yeast inh	TDP-43 yeast inh	Abeta rescue
O=Cc1ccc(OC(=O)c2cccnc2)cc1	i	0%	-33%	i
O=C(Nc1ccccc1Oc1ccccc1)c1cnccn1	i	-7%	16%	i
COc1ccc2c(c1)c(=O)oc1cc(OCC(=O)NC3CC3)ccc12	i	-1%	8%	i
Cc1ccc(NC(=O)COc2ccccc2C#N)cc1S(=O)(=O)N1CCCCCC1	i	0%[1.84 µM]	28µM*	i
Cc1cc(C)c(C)c(S(=O)(=O)N2CCC(C(=O)N3CCN(c4ccc(F)cc4)CC3)CC2)c1C	i	8%	?	i
CCCCCOc1ccc(OC(=O)c2ccncc2)cc1	i	-6%	35µM*	i
COc1ccc(NC(=O)/C(Cl)=C(/Cl)S(=O)Cc2ccccc2)cn1 (stereo not given)	/	-80%	3.5µM*	i
O=C1COc2ccccc2N1Cc1ccccc1Cl	i	15%	22µM*	i
COC(=O)c1cc2oc3ccccc3c2n1Cc1ccc(Cl)cc1	i	/	-4%	i
Nc1ccc2c(c1)C(=O)C(=O)c1ccccc1-2	i	-81%	-92%	i
CC1(C(=O)Nc2ccc3c(c2)OCCO3)CCN1C(=O)C1(c2ccc(Cl)cc2)CC1 (stereo not given)	i	6%	35µM*	i
O=C(Nc1ccc(C(O)(C(F)(F)F)C(F)(F)F)cc1)c1c(F)cccc1F	i	/	/	/
CC(=O)CSc1nnc2c3ccccc3nc(C(C)(C)C)n12	i	2%	14µM*	i
COc1ccc(-c2csc(C(C)(O)c3ccc(F)c(F)c3)n2)cc1OC (stereo not given)	i	9%	22µM*	i
COc1cccc(NS(=O)(=O)c2ccc3[nH]cc(C(=O)NC4CCCCC4)c(=O)c3c2)c1	?	/	7%	i
Cc1ccc(Cl)cc1NC(=O)COC(=O)C1CCCC1	i	-5%	19%	5.6µM*
Cc1ccc(C)c(OCCC(=O)N2CCN(S(=O)(=O)c3cc(F)ccc3F)CC2)c1	i	0%	18µM*	i
COC(=O)/C(=C1/Oc2cc(C)oc(=O)c2S1)C(F)(F)F	/	1%	8.9µM*	i
c1cncc(-c2ccc3[nH]ccc3c2)c1	i	1%	10%	i
CCc1nnc(NC(=S)Nc2ccccc2)s1	i	-9%	13µM*	?
CCCN(CC1CC1)C(=S)Nc1ccc(Oc2ccccc2)cc1	/	0%	20µM*	i
Cc1ccc(CSc2nc3c(c(SCC(=O)O)n2)CCCC3)cc1	i	8%	35µM*	i
CC1(C)CC(=O)C(N=Nc2cc(Cl)c(Cl)c(Cl)c2)=C(O)C1	i	6%	7%	i
CSc1cccc(NC(=O)C2CCN(S(=O)(=O)c3ccc4[nH]c(=O)ccc4c3)CC2)c1	i	4%	?	i
Cc1cc(C(=O)C(=O)Nc2nncs2)c(C)n1-c1ccc(Cl)cc1	i	/	11µM*	i
SMILES	FUS suppressor	aSyn yeast inh	TDP-43 yeast inh	Abeta rescue
CCc1ccc(NC(=O)CCc2c(C)nn(-c3ccc(N4CCCC4)nn3)c2C)cc1	i	/	1%	i
CCCN(c1ccc(C(C)C)cc1)S(=O)(=O)c1ccc2c(c1)CCN2C(=O)CC	i	/	-9%	i
COc1ccccc1CNC(=O)CCCn1c(=O)c2ccccc2n(Cc2ccc(F)cc2)c1=O	i	/	-3%	i
O=C1C=Cc2cccc3ccc(O)c1c23	i	35µM*	-48%	i
COc1ccccc1N1CCN(C(=O)c2ccc(-c3ccc(Cl)cc3)o2)CC1	?	3%	16µM*	i
Cc1ccc(N(CC(=O)N2CCN(c3ccc(Cl)cc3)CC2)S(=O)(=O)c2c(C)noc2C)cc1	i	/	26%	?
Cc1ccc(C)c(N2CCN(C(=O)c3cc4ccc5cccnc5c4[nH]3)CC2)c1	?	/	13µM*	i
